# Experiments:
# [1] = biological target: T1, Inhibitor of nuclear factor kappa-B kinase subunit epsilon (Homo sapiens) (UniProt Q14164); conditions: at 1 µM;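 also: reported values are averaged percent inhibition figures against human IKKε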
# T1 sequence (whole entry): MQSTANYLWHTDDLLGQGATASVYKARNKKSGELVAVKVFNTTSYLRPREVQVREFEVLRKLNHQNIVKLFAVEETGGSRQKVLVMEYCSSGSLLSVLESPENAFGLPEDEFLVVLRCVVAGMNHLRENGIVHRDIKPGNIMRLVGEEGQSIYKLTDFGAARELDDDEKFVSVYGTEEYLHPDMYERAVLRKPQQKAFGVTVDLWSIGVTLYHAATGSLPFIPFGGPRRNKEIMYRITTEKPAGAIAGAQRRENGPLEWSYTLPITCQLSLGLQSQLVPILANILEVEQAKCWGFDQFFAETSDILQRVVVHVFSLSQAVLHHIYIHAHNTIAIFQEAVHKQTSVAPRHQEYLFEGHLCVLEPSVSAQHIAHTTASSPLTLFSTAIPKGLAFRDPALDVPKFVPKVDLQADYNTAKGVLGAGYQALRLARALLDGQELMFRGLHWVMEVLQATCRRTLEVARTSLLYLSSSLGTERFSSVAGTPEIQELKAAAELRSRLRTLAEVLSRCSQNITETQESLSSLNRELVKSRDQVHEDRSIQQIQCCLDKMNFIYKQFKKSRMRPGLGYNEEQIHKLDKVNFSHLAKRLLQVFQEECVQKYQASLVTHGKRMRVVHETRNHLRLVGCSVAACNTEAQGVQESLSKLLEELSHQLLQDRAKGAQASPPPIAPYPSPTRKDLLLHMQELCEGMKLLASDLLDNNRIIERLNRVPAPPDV
# [2] = biological target: T2, Serine/threonine-protein kinase Nek1 (Homo sapiens) (UniProt Q96PY6); conditions: at 0.1 µM
# T2 sequence (whole entry): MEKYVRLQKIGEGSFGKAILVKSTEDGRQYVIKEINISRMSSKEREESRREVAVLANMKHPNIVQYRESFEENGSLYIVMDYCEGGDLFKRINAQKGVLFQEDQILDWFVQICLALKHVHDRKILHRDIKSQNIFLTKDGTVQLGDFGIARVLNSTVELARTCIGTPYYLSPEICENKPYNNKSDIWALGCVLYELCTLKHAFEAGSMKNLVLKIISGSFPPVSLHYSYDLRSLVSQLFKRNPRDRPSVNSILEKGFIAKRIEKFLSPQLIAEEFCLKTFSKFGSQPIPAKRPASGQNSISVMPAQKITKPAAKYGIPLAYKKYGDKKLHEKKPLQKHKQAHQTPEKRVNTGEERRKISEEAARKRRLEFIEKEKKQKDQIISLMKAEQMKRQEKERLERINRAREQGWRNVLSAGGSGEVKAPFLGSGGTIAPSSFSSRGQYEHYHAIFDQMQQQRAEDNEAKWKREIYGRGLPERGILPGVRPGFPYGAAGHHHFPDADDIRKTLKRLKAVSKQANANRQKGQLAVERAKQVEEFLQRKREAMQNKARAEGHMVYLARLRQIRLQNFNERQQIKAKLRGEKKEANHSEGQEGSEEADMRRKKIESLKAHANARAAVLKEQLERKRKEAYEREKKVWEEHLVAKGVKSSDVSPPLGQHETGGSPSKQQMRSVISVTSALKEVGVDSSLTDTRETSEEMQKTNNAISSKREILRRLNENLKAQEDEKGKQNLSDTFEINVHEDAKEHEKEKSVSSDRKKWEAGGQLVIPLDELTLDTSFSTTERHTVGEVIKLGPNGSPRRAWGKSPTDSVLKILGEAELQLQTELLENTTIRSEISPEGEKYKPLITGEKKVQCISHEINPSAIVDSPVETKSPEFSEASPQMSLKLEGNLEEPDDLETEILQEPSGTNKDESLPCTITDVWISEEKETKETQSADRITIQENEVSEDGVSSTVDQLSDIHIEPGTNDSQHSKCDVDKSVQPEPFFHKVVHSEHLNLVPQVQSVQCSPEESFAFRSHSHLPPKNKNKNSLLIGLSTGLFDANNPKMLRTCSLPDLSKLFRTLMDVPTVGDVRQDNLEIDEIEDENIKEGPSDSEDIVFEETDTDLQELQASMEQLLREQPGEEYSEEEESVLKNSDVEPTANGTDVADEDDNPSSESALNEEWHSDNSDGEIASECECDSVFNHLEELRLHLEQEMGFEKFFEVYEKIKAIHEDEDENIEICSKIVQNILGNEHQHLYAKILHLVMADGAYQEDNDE
# [3] = biological target: T2, Serine/threonine-protein kinase Nek1 (Homo sapiens); conditions: at 1 µM
# [4] = biological target: T3, Serine/threonine-protein kinase Nek2 (Homo sapiens) (UniProt P51955); conditions: at 0.1 µM
# T3 sequence (whole entry): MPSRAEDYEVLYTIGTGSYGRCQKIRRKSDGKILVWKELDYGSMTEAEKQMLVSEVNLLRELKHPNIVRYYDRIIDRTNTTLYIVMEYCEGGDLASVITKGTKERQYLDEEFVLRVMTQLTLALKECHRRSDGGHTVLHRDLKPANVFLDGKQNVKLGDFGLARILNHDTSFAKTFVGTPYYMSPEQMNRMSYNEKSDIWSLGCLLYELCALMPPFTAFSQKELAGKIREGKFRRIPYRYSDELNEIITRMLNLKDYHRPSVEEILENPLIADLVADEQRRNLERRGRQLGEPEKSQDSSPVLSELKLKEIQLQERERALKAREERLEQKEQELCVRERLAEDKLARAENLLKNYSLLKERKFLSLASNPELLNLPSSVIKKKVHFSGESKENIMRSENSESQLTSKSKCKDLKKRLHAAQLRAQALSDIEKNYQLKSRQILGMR
# [5] = biological target: T3, Serine/threonine-protein kinase Nek2 (Homo sapiens); conditions: at 1 µM
# [6] = biological target: Serine/threonine-protein kinase Nek6 (Homo sapiens) (UniProt Q9HC98); conditions: at 0.1 µM
# [7] = biological target: Serine/threonine-protein kinase Nek6 (Homo sapiens) (UniProt Q9HC98); conditions: at 1 µM
# [8] = biological target: Serine/threonine-protein kinase Nek7 (Homo sapiens) (UniProt Q8TDX7); conditions: at 0.1 µM
# [9] = biological target: Serine/threonine-protein kinase Nek7 (Homo sapiens) (UniProt Q8TDX7); conditions: at 1 µM
# [10] = biological target: T4, Serine/threonine-protein kinase Nek9 (Homo sapiens) (UniProt Q8TD19); conditions: at 0.1 µM
# T4 sequence (whole entry): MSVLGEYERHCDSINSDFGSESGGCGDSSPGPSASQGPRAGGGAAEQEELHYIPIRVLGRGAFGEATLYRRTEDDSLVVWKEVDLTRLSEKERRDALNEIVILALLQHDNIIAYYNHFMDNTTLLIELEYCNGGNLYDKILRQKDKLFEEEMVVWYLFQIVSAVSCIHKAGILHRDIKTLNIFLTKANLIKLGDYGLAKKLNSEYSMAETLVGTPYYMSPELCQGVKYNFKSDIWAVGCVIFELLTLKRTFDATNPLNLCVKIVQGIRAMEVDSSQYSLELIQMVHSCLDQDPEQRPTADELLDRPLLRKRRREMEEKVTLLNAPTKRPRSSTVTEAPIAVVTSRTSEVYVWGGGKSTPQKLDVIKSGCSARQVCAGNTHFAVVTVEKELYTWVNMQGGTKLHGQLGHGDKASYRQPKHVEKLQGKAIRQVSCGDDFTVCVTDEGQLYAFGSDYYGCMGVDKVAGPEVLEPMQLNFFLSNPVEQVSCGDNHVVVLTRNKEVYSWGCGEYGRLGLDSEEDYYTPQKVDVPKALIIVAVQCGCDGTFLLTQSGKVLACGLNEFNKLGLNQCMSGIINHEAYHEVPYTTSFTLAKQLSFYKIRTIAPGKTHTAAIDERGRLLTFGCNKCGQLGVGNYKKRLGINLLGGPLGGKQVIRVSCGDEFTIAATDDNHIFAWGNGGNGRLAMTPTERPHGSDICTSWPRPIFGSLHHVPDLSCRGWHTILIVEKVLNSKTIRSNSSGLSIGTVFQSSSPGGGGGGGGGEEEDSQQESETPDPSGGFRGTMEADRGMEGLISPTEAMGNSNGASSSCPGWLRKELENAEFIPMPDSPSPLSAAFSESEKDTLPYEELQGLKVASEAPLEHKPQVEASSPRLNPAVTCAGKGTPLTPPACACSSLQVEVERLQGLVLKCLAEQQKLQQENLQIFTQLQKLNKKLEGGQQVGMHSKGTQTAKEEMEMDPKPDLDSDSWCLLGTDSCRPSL
# [11] = biological target: T4, Serine/threonine-protein kinase Nek9 (Homo sapiens); conditions: at 1 µM
# [12] = biological target: Serine/threonine-protein kinase PLK1 (Homo sapiens) (UniProt P53350); conditions: at 0.1 µM
# [13] = biological target: Serine/threonine-protein kinase PLK1 (Homo sapiens) (UniProt P53350); conditions: at 1 µM
# [14] = biological target: T5, Dual specificity protein kinase TTK (Homo sapiens) (UniProt P33981); conditions: at 0.1 µM
# T5 sequence (whole entry): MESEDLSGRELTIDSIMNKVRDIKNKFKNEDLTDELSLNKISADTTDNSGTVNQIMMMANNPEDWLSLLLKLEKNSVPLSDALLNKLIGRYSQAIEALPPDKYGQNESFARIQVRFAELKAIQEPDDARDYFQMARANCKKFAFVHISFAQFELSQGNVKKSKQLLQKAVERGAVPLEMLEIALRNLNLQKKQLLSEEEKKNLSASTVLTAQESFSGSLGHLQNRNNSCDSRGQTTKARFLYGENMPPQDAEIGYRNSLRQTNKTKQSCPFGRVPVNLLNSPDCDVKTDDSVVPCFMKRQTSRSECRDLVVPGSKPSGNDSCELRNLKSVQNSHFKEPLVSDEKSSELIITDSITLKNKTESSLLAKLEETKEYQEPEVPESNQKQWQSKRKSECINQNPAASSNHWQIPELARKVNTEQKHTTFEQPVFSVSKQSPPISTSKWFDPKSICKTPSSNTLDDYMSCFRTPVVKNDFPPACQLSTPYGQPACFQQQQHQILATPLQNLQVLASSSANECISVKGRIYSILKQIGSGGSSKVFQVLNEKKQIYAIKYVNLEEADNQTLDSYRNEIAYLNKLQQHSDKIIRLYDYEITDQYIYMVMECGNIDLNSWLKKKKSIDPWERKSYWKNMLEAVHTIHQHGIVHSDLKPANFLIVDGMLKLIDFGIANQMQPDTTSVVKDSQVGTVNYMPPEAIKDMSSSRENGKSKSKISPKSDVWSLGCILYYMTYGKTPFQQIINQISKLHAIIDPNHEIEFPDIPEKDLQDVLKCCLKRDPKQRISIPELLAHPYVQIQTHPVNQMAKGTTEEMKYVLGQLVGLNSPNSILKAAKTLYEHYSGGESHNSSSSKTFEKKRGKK
# [15] = system: T6, Receptor-type tyrosine-protein kinase FLT3 (Homo sapiens), P36888 [D835Y]; conditions: at 1 µM
# T6 sequence (whole entry): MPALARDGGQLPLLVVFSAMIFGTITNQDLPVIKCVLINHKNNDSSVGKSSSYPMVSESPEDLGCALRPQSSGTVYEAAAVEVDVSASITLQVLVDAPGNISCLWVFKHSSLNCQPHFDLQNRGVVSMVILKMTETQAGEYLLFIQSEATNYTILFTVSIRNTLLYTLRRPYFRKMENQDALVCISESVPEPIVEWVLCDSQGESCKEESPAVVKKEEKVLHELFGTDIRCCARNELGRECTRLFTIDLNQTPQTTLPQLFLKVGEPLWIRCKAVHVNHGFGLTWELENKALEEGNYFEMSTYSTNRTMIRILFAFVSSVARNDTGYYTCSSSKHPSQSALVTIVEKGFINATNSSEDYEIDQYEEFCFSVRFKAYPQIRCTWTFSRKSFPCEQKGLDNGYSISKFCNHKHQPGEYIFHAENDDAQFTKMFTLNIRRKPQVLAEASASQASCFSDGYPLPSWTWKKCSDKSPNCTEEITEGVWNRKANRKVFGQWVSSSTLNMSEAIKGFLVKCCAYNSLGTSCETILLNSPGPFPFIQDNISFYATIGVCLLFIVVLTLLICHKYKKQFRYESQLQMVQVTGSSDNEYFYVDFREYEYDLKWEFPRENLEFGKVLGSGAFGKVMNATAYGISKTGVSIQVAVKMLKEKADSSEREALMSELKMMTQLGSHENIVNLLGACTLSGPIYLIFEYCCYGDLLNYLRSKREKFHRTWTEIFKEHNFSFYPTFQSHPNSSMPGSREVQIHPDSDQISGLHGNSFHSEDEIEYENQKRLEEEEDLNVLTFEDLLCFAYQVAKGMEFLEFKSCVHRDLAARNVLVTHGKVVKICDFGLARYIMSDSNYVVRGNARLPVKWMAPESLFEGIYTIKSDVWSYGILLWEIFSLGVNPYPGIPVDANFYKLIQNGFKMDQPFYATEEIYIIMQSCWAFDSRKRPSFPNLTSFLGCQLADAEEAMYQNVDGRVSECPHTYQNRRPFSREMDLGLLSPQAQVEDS
# [16] = biological target: Vascular endothelial growth factor receptor 3 (Homo sapiens) (UniProt P35916); conditions: at 0.1 µM
# [17] = biological target: Vascular endothelial growth factor receptor 3 (Homo sapiens) (UniProt P35916); conditions: at 1 µM
# [18] = biological target: Macrophage colony-stimulating factor 1 receptor (Homo sapiens) (UniProt P07333); conditions: at 0.1 µM
# [19] = biological target: Macrophage colony-stimulating factor 1 receptor (Homo sapiens) (UniProt P07333); conditions: at 1 µM
# [20] = biological target: Tyrosine-protein kinase Fyn (Homo sapiens) (UniProt P06241); conditions: at 0.1 µM
# Chain of Tyrosine-protein kinase Fyn (Homo sapiens) (P06241 2-537 limits assumed): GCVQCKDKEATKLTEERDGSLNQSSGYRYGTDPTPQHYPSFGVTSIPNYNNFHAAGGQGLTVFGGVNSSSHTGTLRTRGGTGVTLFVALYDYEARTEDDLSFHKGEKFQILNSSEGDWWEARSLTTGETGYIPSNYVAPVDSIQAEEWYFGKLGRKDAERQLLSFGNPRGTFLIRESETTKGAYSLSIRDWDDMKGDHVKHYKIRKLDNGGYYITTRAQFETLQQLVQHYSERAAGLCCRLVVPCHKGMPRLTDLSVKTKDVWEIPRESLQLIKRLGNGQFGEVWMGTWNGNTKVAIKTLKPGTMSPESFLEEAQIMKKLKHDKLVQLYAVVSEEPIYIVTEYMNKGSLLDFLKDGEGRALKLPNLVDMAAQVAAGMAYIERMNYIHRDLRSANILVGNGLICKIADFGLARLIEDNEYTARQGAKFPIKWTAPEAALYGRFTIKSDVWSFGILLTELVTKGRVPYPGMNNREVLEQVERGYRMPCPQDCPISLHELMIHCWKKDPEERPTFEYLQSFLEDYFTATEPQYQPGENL
# Chain of Vascular endothelial growth factor receptor 3 (Homo sapiens) (P35916 whole entry): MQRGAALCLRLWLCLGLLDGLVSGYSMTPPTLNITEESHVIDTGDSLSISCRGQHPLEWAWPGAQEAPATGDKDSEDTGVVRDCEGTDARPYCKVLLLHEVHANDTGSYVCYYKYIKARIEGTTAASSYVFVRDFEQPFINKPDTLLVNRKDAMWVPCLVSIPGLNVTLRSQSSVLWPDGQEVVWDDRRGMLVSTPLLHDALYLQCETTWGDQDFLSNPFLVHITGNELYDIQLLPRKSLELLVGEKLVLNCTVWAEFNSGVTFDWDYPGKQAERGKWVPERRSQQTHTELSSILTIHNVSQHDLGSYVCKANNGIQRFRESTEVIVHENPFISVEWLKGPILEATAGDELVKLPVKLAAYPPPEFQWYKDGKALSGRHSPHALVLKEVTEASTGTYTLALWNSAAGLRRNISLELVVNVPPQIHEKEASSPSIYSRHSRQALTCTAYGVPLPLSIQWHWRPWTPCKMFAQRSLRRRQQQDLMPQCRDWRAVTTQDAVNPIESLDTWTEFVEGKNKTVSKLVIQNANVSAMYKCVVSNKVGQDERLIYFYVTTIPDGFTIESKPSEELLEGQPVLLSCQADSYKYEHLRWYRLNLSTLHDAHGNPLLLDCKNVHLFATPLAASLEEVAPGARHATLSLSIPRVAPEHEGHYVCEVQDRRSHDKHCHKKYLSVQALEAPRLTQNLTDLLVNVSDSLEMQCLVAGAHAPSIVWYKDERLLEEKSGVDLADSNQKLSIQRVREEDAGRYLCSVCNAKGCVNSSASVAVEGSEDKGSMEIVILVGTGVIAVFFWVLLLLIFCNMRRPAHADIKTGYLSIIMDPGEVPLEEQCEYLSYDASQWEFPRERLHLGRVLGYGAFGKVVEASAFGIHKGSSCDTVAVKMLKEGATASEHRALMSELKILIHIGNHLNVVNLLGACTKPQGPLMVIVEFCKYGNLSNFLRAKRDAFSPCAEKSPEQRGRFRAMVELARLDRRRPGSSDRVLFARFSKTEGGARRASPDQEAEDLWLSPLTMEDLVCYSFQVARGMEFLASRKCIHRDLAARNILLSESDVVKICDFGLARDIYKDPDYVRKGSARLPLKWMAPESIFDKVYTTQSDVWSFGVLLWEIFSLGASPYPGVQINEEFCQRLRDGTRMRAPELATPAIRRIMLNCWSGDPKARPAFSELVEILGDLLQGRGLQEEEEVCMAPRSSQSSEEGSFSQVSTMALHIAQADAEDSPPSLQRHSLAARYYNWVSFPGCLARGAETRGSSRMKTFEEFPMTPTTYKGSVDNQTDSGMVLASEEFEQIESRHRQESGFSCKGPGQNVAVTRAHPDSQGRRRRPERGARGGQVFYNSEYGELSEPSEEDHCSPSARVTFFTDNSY
# Chain of Serine/threonine-protein kinase PLK1 (Homo sapiens) (P53350 whole entry): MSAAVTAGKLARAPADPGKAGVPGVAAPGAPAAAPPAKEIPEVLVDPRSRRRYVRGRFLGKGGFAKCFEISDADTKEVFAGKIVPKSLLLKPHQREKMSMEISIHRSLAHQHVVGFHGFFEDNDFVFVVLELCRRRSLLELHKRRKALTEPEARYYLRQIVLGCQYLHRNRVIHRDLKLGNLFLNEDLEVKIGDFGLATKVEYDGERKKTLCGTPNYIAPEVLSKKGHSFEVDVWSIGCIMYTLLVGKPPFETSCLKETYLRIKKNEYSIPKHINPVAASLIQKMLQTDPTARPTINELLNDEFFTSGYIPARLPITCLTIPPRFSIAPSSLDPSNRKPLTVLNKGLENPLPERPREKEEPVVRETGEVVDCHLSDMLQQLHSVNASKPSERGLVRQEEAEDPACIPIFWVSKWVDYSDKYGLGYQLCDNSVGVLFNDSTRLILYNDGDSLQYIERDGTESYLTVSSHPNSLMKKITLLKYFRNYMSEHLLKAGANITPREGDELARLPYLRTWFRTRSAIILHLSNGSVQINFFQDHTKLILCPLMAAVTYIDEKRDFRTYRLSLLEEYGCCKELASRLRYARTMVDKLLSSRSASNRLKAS
# Chain of Serine/threonine-protein kinase Nek6 (Homo sapiens) (Q9HC98 whole entry): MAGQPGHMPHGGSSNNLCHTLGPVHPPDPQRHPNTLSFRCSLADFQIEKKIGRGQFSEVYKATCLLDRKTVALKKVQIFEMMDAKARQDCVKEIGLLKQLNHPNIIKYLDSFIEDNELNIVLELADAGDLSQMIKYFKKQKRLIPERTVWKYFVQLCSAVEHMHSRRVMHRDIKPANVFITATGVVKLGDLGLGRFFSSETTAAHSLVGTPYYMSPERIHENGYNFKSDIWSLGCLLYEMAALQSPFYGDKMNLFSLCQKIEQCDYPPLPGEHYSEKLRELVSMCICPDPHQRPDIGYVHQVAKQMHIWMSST
# Chain of Serine/threonine-protein kinase Nek7 (Homo sapiens) (Q8TDX7 whole entry, looked up): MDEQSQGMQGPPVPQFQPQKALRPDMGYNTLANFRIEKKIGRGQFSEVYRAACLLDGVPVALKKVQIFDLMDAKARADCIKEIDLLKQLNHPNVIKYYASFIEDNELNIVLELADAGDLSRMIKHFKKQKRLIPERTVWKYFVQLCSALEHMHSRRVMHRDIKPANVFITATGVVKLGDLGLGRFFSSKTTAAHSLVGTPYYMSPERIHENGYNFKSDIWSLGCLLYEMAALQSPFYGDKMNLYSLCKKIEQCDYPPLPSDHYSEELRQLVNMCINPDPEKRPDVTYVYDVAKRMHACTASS
# Chain of Macrophage colony-stimulating factor 1 receptor (Homo sapiens) (P07333 whole entry): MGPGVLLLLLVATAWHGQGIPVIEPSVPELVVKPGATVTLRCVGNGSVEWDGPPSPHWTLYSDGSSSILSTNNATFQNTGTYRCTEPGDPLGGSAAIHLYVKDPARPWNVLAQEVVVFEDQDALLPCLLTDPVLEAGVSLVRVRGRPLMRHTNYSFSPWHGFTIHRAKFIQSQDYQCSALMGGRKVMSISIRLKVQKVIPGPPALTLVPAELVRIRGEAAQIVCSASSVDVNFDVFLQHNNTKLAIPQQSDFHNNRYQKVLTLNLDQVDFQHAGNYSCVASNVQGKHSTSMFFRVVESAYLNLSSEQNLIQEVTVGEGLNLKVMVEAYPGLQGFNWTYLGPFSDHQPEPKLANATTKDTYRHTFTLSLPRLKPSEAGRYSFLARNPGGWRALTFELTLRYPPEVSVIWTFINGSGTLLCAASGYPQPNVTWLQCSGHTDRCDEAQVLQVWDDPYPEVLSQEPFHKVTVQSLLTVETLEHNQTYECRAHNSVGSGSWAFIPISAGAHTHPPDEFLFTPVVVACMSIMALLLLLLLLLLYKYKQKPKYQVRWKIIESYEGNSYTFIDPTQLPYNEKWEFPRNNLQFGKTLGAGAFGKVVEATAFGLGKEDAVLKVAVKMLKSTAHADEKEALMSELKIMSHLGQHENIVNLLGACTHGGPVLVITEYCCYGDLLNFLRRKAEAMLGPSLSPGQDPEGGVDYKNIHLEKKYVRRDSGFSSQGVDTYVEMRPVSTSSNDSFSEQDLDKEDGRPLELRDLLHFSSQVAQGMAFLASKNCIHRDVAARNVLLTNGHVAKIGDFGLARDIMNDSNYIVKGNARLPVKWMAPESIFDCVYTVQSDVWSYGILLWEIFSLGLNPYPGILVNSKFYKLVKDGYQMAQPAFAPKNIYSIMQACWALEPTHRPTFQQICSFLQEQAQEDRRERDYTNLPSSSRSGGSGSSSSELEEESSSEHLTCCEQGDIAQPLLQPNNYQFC
SMILES,inhibition [1] [%],inhibition [2] [%],inhibition [3] [%],inhibition [4] [%],inhibition [5] [%],inhibition [6] [%],inhibition [7] [%],inhibition [8] [%],inhibition [9] [%],inhibition [10] [%],inhibition [11] [%],inhibition [12] [%],inhibition [13] [%],inhibition [14] [%],inhibition [15] [%],inhibition [16] [%],inhibition [17] [%],inhibition [18] [%],inhibition [19] [%],inhibition [20] [%]
CC(=O)NCc1cccc(C#Cc2cncnc2Nc2ccc(OCc3cccc(F)c3)c(Cl)c2)c1,-1,0.64,1.25,0.96,0.7,-1.02,-2.65,4.09,2.44,0.38,-3.77,1.79,1.35,8.83,-1.12,2.27,3.6,1.13,0.82,1.08
Clc1ccc(-c2nn3ncccc3c2-c2ccnc(Nc3ccccc3)n2)cc1,-3.51,1.79,1.38,2.53,1.79,2.55,2.29,2.07,1.34,5.9,-3.71,-9.28,3.17,3.63,-0.74,4.99,16.2,4.3,32.3,9.12
COC(=O)Nc1nc2ccc(Oc3ccc(NC(=O)Nc4cccc(Cl)c4)cc3)cc2[nH]1,1.25,0.97,0.11,0.46,0.04,2.21,-0.77,1.46,1.97,5.35,2.84,-0.55,0.69,2.99,1.8,4.07,9.34,16.5,45.2,0.86
CNC(=O)c1cc(-c2ccc(F)cc2)cc(-c2ccc(S(=O)(=O)N3CCCC3)cc2)c1N,3.73,1.09,2.25,4.19,2.55,3.41,2.7,3.41,7.48,5.37,7.69,2.97,3.38,4.67,5.93,0.74,2.49,0.47,1.28,1.22

# From ChEMBL document CHEMBL1961873, “Compounds: GSK PKIS; Assays: Nanosyn kinase panel” (2012)
